# Mito fusion yeast: qHTS Assay for Small Molecule Inhibitors of Mitochondrial Division or Activators of Mitochondrial Fusion. Potency, µM (highest dose often 46.1 µM), for the others: at the highest dose growth rescue (activation), usual class: activators. 320,000 compounds, 0.23% hits. S. cerevisiae fusion-defective mutant growth rescue, CellTiterGlo 48 h; note: % of control where 0% means no effect; nearly all actives have a fitted effect of over 45% in size
#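 Luminescent cell viability in 1536-well qHTS format served as the measure of rescued growth in ts fusion-mutant S. cerevisiae cultured on non-fermentable YPEG for 48 hours at 37C.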
# uPA surface inh: qHTS for Inhibitors of Cell Surface uPA Generation; cell surface uPA generation assay, qHTS; 330,000 compounds, 0.31% hits; Potency, µM (highest dose often 38.3 µM), without a hit: at the top dose activity change, negative = inhibition, actives largely listed as inhibitors; active = well fitted inhibition curve with a large enough effect; inconclusive = small, poorly fitted or top-dose-only effect; inactive = no such curve, though single readings can be large or run the other way; tested in mouse RAW 264.7 cells; note: % is set by controls: 0 for no effect and ±100 for the full control effect; nearly all actives have a fitted effect of over 55% in size
# RORg inh: qHTS for inhibitors of ROR gamma transcriptional activity. Potency, µM (doses to about 53.6 µM), for the others: at the top dose activity change, negative = inhibition, hits mostly inhibitors. Drosophila S2 Gal4-RORgamma UAS-luciferase reporter, 20 h. 310,000 compounds, 5.4% hits; note: % is set by controls: 0 for no effect and ±100 for the full control effect; nearly all actives have a fitted effect of over 60% in size
# Target sequence (P51450 whole entry, looked up, the tested form may be a part): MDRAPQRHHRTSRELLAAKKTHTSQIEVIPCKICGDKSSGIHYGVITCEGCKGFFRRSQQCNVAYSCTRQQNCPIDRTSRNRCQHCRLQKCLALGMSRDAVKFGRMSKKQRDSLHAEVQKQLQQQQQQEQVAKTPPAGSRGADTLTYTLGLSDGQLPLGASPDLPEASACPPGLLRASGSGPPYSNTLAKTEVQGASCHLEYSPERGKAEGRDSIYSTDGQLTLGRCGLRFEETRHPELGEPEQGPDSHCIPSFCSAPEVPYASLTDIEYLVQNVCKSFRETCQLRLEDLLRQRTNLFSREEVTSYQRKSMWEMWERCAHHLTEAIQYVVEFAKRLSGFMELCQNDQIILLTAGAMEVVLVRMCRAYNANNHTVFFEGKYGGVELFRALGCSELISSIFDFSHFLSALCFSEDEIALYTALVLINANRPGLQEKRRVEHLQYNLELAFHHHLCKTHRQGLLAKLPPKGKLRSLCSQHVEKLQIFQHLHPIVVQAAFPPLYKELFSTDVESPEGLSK
#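 Drosophila S2 cells stably expressing Gal4-DBD/mouse RORγ fusion under metallothionein promoter plus UAS-luciferase; compound 1 h, then 700 uM CuSO4 induction for 20 h at ambient temperature; inhibition read as reduced luminescence.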
# Integrin act MD: qHTS for Activators of Integrin-Mediated Alleviation for Muscular Dystrophy; alpha7betagal myoblasts, beta-gal FDG fluorescence, 48 h; AID 624291, 2012; 350,000 compounds, 0.064% hits; Potency, µM (highest dose often 38.3 µM), inactives show at the top dose activation, usual class: activators;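 note: 100% = response of the positive control SU9516; nearly all actives have a fitted effect of over 60% in size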
#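 Alpha7betagal+/- myoblasts (passage 13) were plated 16-24 hr, then exposed to compounds (1:260 dilution of DMSO stock) for 48 hours at 37C. After MPER lysis, β-galactosidase reporter activity was read as FDG fluorescence (ex 480/em 540) after 30 minutes.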
# BCR signal inh: qHTS Assay to Find Inhibitors of Chronic Active B-Cell Receptor Signaling. ABC-DLBCL IkBa-CBG/CBR reporter, luminescence ratio, 4 h. Potency, µM (series often up to 46.1 µM), without a hit: at the highest dose activity change, negative = inhibition, actives largely listed as inhibitors. 340,000 compounds, 0.05% hits. AID 493014, 2011; active = well fitted inhibition curve with a large enough effect in the signal ratio, with a control signal flat, not every such curve was filed as active; inconclusive = small, poorly fitted or top-dose-only effect, or effect the other way, or a change in a side signal; the % refers to the signal ratio;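 note: plate controls were basal doxycycline-induced cells for no effect and cells given 10 µM MG132 for full effect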
#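 Doxycycline induced both beetle luciferases in TMD8 lymphoma cells; IKK-driven degradation limits the IkappaBalpha-fused green signal, while red luminescence normalises for cell number and nonspecific effects. Compounds tested up to 46 uM, 4 hrs.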
# VP16 counter: VP16 counterscreen qHTS for inhibitors of ROR gamma transcriptional activity; Drosophila S2 Gal4-VP16 UAS-luciferase, luminescence, 20 h; AID 2546, 2010; 310,000 compounds, 3.5% hits; Potency, µM (top dose mostly 53.6 µM), for inactives: at the highest dose activity, negative = inhibition, hits mostly inhibitors;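 note: Gal4-VP16 expression switched on by copper sulfate through the metallothionein promoter; % is set by controls: 0 for no effect and ±100 for the full control effect; nearly all actives have a fitted effect of over 50% in size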
# * = called active by the depositor; ? = inconclusive; . = no result given. Hits are enriched below; roughly 5.5% of the tested compounds scored in any of these assays. Unless noted, calls come from the whole dose curve; as a rule, active = well fitted curve in the direction sought with a large enough effect; inconclusive = small, poorly fitted or top-dose-only effect, or another doubt; inactive = no such curve, though single readings can be large; an effect the other way counts as inactive or inconclusive. Potency is the fitted concentration of half-maximal effect.
SMILES,Mito fusion yeast,uPA surface inh,RORg inh,Integrin act MD,BCR signal inh,VP16 counter
O=S(=O)(CCN1CCN(C(c2ccccc2)c2ccccc2)CC1)C(F)(F)F,-5%,-11%,?,-53%,?,16µM*
CCCNC(=S)Nc1ccc(Cl)cc1C,-14%,-2%,7.1µM*,13%,0%,?
Cn1c(CCN2CCN(c3ccccn3)CC2)nc2cc(NS(=O)(=O)c3ccccc3)ccc21,4%,-17%,22%,?,-12%,-2%
CCN(CC)c1ccc(/C=N/N=C(c2ccccc2)c2ccccc2)c(O)c1,0%,2%,?,-15%,3%,20µM*
O=C(/C=C/c1cccs1)N1CCc2ccccc21,18%,-12%,8.9µM*,5%,?,?
CCNC(=O)NCc1cccc(Cl)c1,.,.,2%,.,.,-10%
O=[N+]([O-])c1ccc(N/N=C\c2ccccc2OCc2ccccc2)cc1,-1%,8%,17%,20%,?,2%
CCOc1cc(/C=C2\COc3ccccc3C2=O)cc(Br)c1OCC(=O)N(C)C,-56%,-1%,?,-82%,?,20µM*
CCN(CC)c1ccc(/C=N/Nc2nc(C)cc(C)n2)cc1,-1%,-8%,1µM*,-37%,-10%,13µM*
O=C(/C=C/c1ccccc1)NCCSCc1ccccc1,.,-2%,?,-20%,1%,13µM*
CC(C)C[C@H](NC(=O)c1nc[nH]c1C(=O)NC1CCN(C(=O)OC(C)(C)C)CC1)C(=O)OC(C)(C)C,7%,5%,3.2µM*,-31%,-1%,7.1µM*
Cn1cnc([N+](=O)[O-])c1S(=O)(=O)c1ccc(Cl)cc1,-16%,-16%,3.5µM*,-65%,?,5µM*
Cc1cc2c(cc1S(=O)(=O)Nc1ccc(C(C)C)cc1)OCCN2C,9%,.,.,.,25%,.
CS(=O)(=O)c1nc(-c2cccs2)cc(C(F)(F)F)n1,-24%,.,2µM*,.,?,4.5µM*
CCOC(=O)Cc1cc(=O)[nH]c(/N=C(\N)Nc2ccc(C)c(C)c2)n1,-2%,-2%,29%,4%,-1%,-13%
C[C@H](CO)N1C[C@H](C)[C@@H](CN(C)C(=O)c2cccnc2)Oc2ncc(Br)cc2C1=O,.,.,.,17%,.,.
Cc1ccc(S(=O)(=O)N(C)C)cc1NC(=S)Nc1cccc2ccccc12,-20%,-4%,?,-6%,-16%,?
CN(C)C(=O)c1nnsc1Sc1ccc(Cl)cc1,4%,1%,12%,-33%,?,29%
CC(=O)c1cc2c(cc1N/C(=N/S(=O)(=O)c1ccc(F)cc1)c1ccccc1)OCO2,.,.,.,.,27%,.
CN(Cc1ccc(C(C)(C)C)cc1)C(=O)C1CSC2(C)CCC(=O)N12 (stereo not given),-1%,2%,.,-9%,-1%,.
COc1ccc(S(=O)(=O)N2c3ccc(F)cc3CCC2C)cc1 (stereo not given),.,?,.,-36%,.,.
Cc1ccc(Nc2cc(-c3ccccc3)nc3ncnn23)cc1,2%,-3%,11µM*,-29%,4%,?
CCOc1ccc(C(C)=O)cc1N1C(=O)C2C3C=CC(O3)C2C1=O (stereo not given),-1%,.,6.3µM*,-65%,?,6.3µM*
CS(=O)(=O)CCC(C(=O)Nc1ccc2c(c1)OCO2)N1Cc2ccccc2C1=O (stereo not given),-4%,7%,24%,?,-17%,1%
CCCc1nnc(SCC(=O)O)n1/N=C/c1ccc2c(c1)OCO2,-1%,2%,2%,0%,8%,-6%

# Screening results from PubChem.
